# Reference: ChEMBL document CHEMBL4888484, “Replenishing the malaria drug discovery pipeline: Screening and hit evaluation of the MMV Hit Generation Library 1 (HGL1) against asexual blood stage Plasmodium falciparum ,using a nano luciferase reporter read-out” (2022)
# Out of some 4,800 compounds screened, about 410 (8.5%) showed an effect of 50% or more. The sample as a whole holds a higher share of strong results than the screen did.
# System: Plasmodium falciparum
# Test: Confirmatory screen in NF54 pLDH assay, in single point, at 2uM, 72h
# Format: functional, Erythrocyte
# Conditions: timepoint 72 hour
row,SMILES,% Inhibition [%]
1,COc1cccc(C(=O)C[n+]2cc(-c3ccc(Br)cc3)n(C)c2N)c1,4
2,COc1ccc(-n2nc(C(=O)N3CCN(c4ncccn4)CC3)c(=O)cc2OC)cc1,-29
3,Cc1cncn1C1CCN(C(=O)C2(Cc3ccccc3)CC3CCC2C3)CC1 (configuration not stated),-1
4,CN1CCN(c2nc(-c3cccc(C(F)(F)F)c3)nc3c2cnn3Cc2ccccc2)CC1,-3
5,Cc1noc(Cl)c1CC(=O)N1CCCC(C)(C)CC1,20
6,COc1ccc(CCNc2nc(-c3ccc(OC)cc3F)c3c(N)n(-c4ccc(Cl)cc4)nc3n2)cc1,40
7,Cc1cc2c(cc1C)N(CC(=O)Nc1ccc(C(F)(F)F)cc1)C(=O)CC(c1cccs1)=N2,-23
8,O=c1cc(N2CCN(C3CCCC3)CC2)cnn1Cc1ccccc1,-19
9,CC(C)c1nc(C(=O)Nc2ccccc2CN2CCNC2=O)cs1,5
10,O=C(NCC(N1CCOCC1)C(F)(F)F)C1CC12CCOC2 (configuration not stated),14
11,CC(C)C(=O)N1CC[C@H](CC(=O)NCc2ccncc2)C1,5
12,CN1CCN(Cc2cc3cc4c(cc3nc2-c2ccc(Cl)cc2)OCO4)CC1=O,51
13,CCOC(=O)c1c(CN2CCCC2)n(C)c2cc(-c3cccnc3)c(O)c(Cn3ccnc3)c12,68
14,O=C(Nc1onc2c1CCC2)c1ccc2ccccc2c1,41
15,COC(=O)[C@H](C)N(C(=O)CO)c1c(C)cccc1C,10
16,COc1ccc(CC2C(O)C(Cc3ccc(OC)cc3)C3CCC2N3C)cc1 (configuration not stated),6
17,COc1ccc(-n2nc(C)c(Cc3ccc(Cl)cc3)c2O)cc1,12
18,O=c1[nH]c2nc(N3CCCCC3)ncc2c(=O)n1Cc1ccco1,-14
19,CC(C)(C)NC(=O)c1ncc(Br)cc1Br,5
20,FC(F)Oc1ccc(-c2c[n+](-c3cccc(C(F)(F)F)c3)c3n2CCCCC3)cc1,42
21,Cc1cc(NCc2noc(-c3ccsc3)n2)ccc1C(N)=O,5
22,C[C@@]12CO[C@@H](COc3ccccc3)O[C@@H]1CC[C@]1(C)C2CC[C@@H](O)[C@H]1CC(=O)N1CCC[C@H]1CO (some centres not stated),6
23,Cc1cc(C(=O)Nc2cc(C)nn2C)nc(N(C)C)n1,8
24,C[C@H]1Cc2cc(C(=O)NCc3nc(C(F)(F)F)n[nH]3)ccc2O1,10
25,COc1ccc(S(=O)(=O)N(c2onc(C)c2Cl)S(=O)(=O)c2ccc(OC)c(OC)c2)cc1OC,4
26,COc1ccc(CNC(=O)Nc2ccc3c(c2)N(C(=O)c2ccccc2)CCC3)cc1OC,11

row,SMILES,% Inhibition [%]
1,CNc1nc(NCCc2ccccc2)nc2ccccc12,92
2,O=C(NC1CCCCCC1)c1cn(CC2(O)CCN(Cc3ccccc3)CC2)nn1,15
3,O=C(NCc1ccncc1)c1ccco1,-2
4,O=C(Nc1cccnc1)c1ccc(-c2ccc(Cl)c(Cl)c2)o1,89
5,Cc1ccc(C)c(-c2nc(Cn3c(=O)c4c(C)cc(C)nc4n(C)c3=O)c(C)o2)c1,3
6,Cc1c[nH]c(=O)n1-c1ccc(C(=O)NCCc2cc(F)cc(F)c2)cc1,10
7,CC(C)COc1ccc(/C(N)=N/O)cc1,-20
8,Cc1c2c(C(F)(F)F)cc(=O)n(CCC(=O)Nc3ncc(Cl)cc3Cl)c2nn1C,-7
9,Cc1ccc(S(=O)(=O)Nc2ccccc2-c2nnc(-c3c(NS(=O)(=O)c4ccc(C)cc4)ccc4ccccc34)o2)cc1,-13
10,CC1=NN(S(=O)(=O)c2ccc(F)cc2)C(=O)c2ccccc2O1,5
11,O=C(CCCc1ccccc1)Nc1cc(C2CC2)nn1-c1nc(-c2ccccc2)cc(=O)[nH]1,36
12,COc1ccc(C(=O)Nc2ccc3c(c2)C(=O)Nc2cccnc2O3)cc1OC,26
13,CC(=O)N1CCn2c(nnc2[C@@H]2CCCN2S(=O)(=O)c2cc(F)ccc2F)C1,3
14,CCc1ccc(NC(=O)[C@H]2CCCN(c3nc4cccnc4n(Cc4ccccc4)c3=O)C2)cc1,-14
15,CCn1cc(C(=O)O)c(=O)c2cc(F)c(N3CCN(S(=O)(=O)c4ccccc4)CC3)cc21,-6
16,O=C1C2ON(c3ccccc3)C(c3ccncc3)C2C(=O)N1c1ccc2ccccc2c1 (configuration not stated),8
17,O=C(CN1C(=O)COc2cc(Br)ccc21)Nc1cccc2ccccc12,9
18,O=C1OCc2cc(NC(=O)[C@@H]3COc4ccccc4O3)ccc21,10
19,Clc1ccc(COc2ccc(CNC3CCCCC3)cc2Br)cc1,-12
20,O=C(Nc1nc2cccc(Cl)c2o1)c1cccc(F)c1,92
21,CC1CC(C(=O)Nc2[nH]c(=O)ncc2F)CC(C)(C)C1 (configuration not stated),84
22,Cc1ccc(-c2cc(C(=O)Nc3nnc(C(C)C)s3)no2)cc1F,16
23,Cc1ccccc1CNC(=O)[C@H]1CCCN(c2nc3ccccc3[nH]c2=O)C1,13
24,CCC(C#N)(CC)c1nc(-c2cc(N)nc3ccccc23)no1,8
25,COc1ccc(OCC(=O)Nc2ccc(N3CCn4c(nc5cc(Cl)ccc54)C3)cc2OC)cc1,-5
26,O=C1CCCc2nc3[nH]n(-c4ccccc4)c(=O)c3cc21,13

row,SMILES,% Inhibition [%]
1,CC(C)c1cc(=O)[nH]c(-n2nc(C3CC3)cc2NC(=O)c2ccc(F)cc2)n1,89
2,NC(=O)c1ccc(C(F)(F)F)n(CC(=O)N(Cc2ccc(F)cc2)C2CCCCC2)c1=O,-6
3,CCn1c(=O)c(N2CCN(C(=O)Nc3ccc(OC)cc3OC)CC2)nc2cccnc21,-17
4,CCc1ccc(CN2C(=O)c3c(C(=O)OC)ncn3C[C@@]2(C)C(=O)NC2CCCCCC2)cc1,14
5,Clc1cc(CNCCc2ccccc2)ccc1OCc1ccccc1,3
6,O=C(Cn1cnc2cc3c(cc21)OCCCO3)Nc1ccc(F)cc1,13
7,C[C@H]1CCCN(c2nc(-c3ccccn3)nc3ccccc23)C1,98
8,CCn1nc(-n2cnnc2)c(NS(=O)(=O)c2cccc(Cl)c2)c1C,3
9,CCNc1ccnc(NCc2nc(-c3cccc(F)c3)c(-c3ccccn3)[nH]2)n1,22
10,C[C@H](NC(=O)CC1(C)CCCCC1)c1cnn(C)c1,-5
11,O=C(NC(C1CC1)C1CC1)c1ccsc1,-23
12,CC1(C)CC(=O)C2(Cc3ccccc3N3CCN(Cc4ccccc4)C[C@H]32)C(=O)C1,12
13,Cc1cc2ncc(-n3cncn3)c(-c3ccccc3)n2n1,8
14,COc1cc(C=C(C(=O)Nc2ccccc2F)C(=O)Nc2ccccc2F)ccc1OCC(=O)Nc1cccc(C(F)(F)F)c1,-18
15,CC(CC1OCC(C[N+]2(Cc3ccccc3)CCCCC2)O1)CC(C)(C)C (configuration not stated),56
16,O=c1nc2n(nc1-c1ccccc1)C1(CCC1)Nc1ccccc1-2,60
17,Cc1nn(C)c(NC(=O)Nc2cccc(Cl)c2)c1C1=CCCCC1,-9
18,COc1ccc(NC(=O)CC(C)(C)CC(=O)O)cc1,10
19,COc1cc(C)c2[nH]c3c(c(=O)c2c1)CN(CC(=O)Nc1ccc(F)c(C)c1)CC3,17
20,CCCOc1ccc(Nc2cc(C)nc3ccc(Cl)cc23)cc1,63
21,COc1ccc(CNC(=N)NS(=O)(=O)c2ccc(OC)c(OC)c2)c(OC)c1,11
22,Cc1cc(CS(=O)(=O)NCCOc2ccc(Cl)cc2)on1,2
23,Cc1ccc(NC(=N)NC2=N[C@@H](CC(=O)Nc3cccc(C(F)(F)F)c3)C(=O)N2)cc1,-10
24,CCc1ccc(-n2c(=O)[nH]c3nc(N4CCN(c5ccccc5F)CC4)ncc3c2=O)cc1,-25
25,NC(=O)c1nnn2c1C(=O)N[C@H](c1ccc(Cl)cc1)C2,-13
26,Cn1c(CN2CCOC[C@@]23CCOC3)nnc1C1CC1,13

row,SMILES,% Inhibition [%]
1,Cc1cc(-c2ccccc2)cc(-c2ccccc2)c1-c1cc(-c2ccccc2)cc(-c2ccccc2)n1,-3
2,CCOC(=O)C1CCN(C(=O)c2nc(-c3ccc(N4CCCC4)nc3)no2)CC1,12
3,CCOC(=O)NC(c1ccccc1F)C1CCCCC1=O (configuration not stated),1
4,CC(C)(C)N(CC(N)=O)CC(=O)NC(=O)NC1CCCCC1,8
5,CN1CCCN(c2ccnc3ccsc23)CC1,39
6,CC(=O)N1C(C(=O)O)Cc2c([nH]c3ccccc23)C1c1ccc2c(c1)OCO2 (configuration not stated),5
7,CCc1c([C@H](C)S(=O)(=O)c2ccccc2)[nH]c(=O)n1Cc1cccs1,-7
8,CCOc1c(CNCCN(C)C)cc(Br)cc1OC,3
9,Cc1noc(CCNC(=O)N2CCCCC[C@H]2c2ccc(C)o2)n1,-1
10,OC(CNC1CCCNc2ccccc21)c1ccc(Cl)s1 (configuration not stated),51
11,CCc1ccc(C2=Nc3cccnc3N(CC(=O)Nc3c(C)cc(C)cc3C)C(=O)C2)cc1,2
12,O=S(=O)(NCc1ccc(C(F)(F)F)nc1N1CCC(C(F)(F)F)CC1)C(F)(F)F,8
13,Cc1ccc(OCC(=O)Nc2ccc(N3CCn4c(nc5ccccc54)C3)cc2Cl)cc1,-20
14,O=C(C1CCC1)N1CCC[C@H]1c1nc(C2CCOCC2)no1,12
15,O=C(C[C@H]1CCC(=O)N(Cc2ccccc2)CC1)NC1CCN(Cc2ccccc2)CC1,6
16,O=C(NC1CCCC1)c1cnn2c3c(cnc12)CCCCCC3,11
17,O=C1C[C@H](c2cccnc2)c2cnn(C3CCCC3)c2N1,16
18,CC(C)(C)NC(=O)C1CCN(C[C@@H]2CC=CCC2)CC1,10
19,O=C1C2CC=CCC2C(=O)N1CNc1ccc(Cl)cc1 (configuration not stated),-9
20,Cc1ccc(S(=O)(=O)N2CCN(C(=O)c3cc(C4CC4)nc4c3c(C)nn4C(C)C)CC2)cc1,13
21,Cc1nn(CC2(O)CCCCC2)c(=O)c(C#N)c1C,-10
22,CCn1nccc1CNc1ccc(F)cc1F,2
23,Cc1cc2[nH]ncc2cc1NC(=O)c1ccco1,9
24,COCCCNC(=O)C1CCN(c2c(C)n(-c3ccccc3)c(=O)n(CC(C)C)c2=O)CC1,5
